Laboratory results as given in PubChem BioAssay (Tox21).
Unmarked numbers belong to inactive results. Results filed as inconclusive are left out. Where a call stands in place of a potency, no number is given. Activity calls are given as the source filed them. Unless noted, calls follow the shape of the full dose curve.

Experiments:
[1] = Nuclear factor erythroid 2-related factor 2/antioxidant responsive element (Nrf2/ARE) small molecule agonists: qHTS cell viability counter screen in human keratinocytes (AID 1919968; active = well fitted curve in the direction sought with a large enough effect in the repeat runs; an effect the other way counts as inactive or inconclusive; also: nearly all actives have a fitted effect of over 55% in size)
In short: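 CellTiter-Fluor fluorescence, read 1 h after reagent, gave viability in the same wells as the ARE-luciferase assay. KeratinoSens cells (1,500/well) had 23 h compound exposure at 37 C/5% CO2 following 5 h plating.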

[2] = Nuclear factor erythroid 2-related factor 2/antioxidant responsive element (Nrf2/ARE) small molecule agonists: luciferase reporter gene qHTS assay in human keratinocytes (AID 1919969); also: nearly all actives have a fitted effect of over 35% in size; also: potency is read from the fitted curve at half-maximal effect
[3] = target: Gonadotropin-releasing hormone receptor (Homo sapiens) (UniProt P30968); assay: Human gonadotropin-releasing hormone receptor (GnRHR) small molecule agonists, calcium flux assay in GnRHR-HEK293 cells (AID 1920063); also: nearly all actives have a fitted effect of over 35% in size
In short: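 Agonist mode: compounds at 15 concentrations, in triplicate, went onto calcium dye-loaded GnRHR-HEK293 cells. Intracellular calcium was then followed as 480/540 nm fluorescence at 1 s intervals over 3 min.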

[4] = target: KiSS-1 receptor (Homo sapiens) (UniProt Q969F8); assay: Human kisspeptin (KISS1R) small molecule agonists, calcium flux assay in KISS1R-HEK293 cells (AID 1920064; active = well fitted curve in the direction sought with a large enough effect in the repeat runs; an effect the other way counts as inactive or inconclusive)
In short: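 Agonist mode: intracellular calcium rise tracked at 1 s intervals over 3 min (480/540 nm) immediately after compound addition to dye-loaded KISS1R-HEK293 stable cells. Each compound tested at 15 concentrations in triplicate.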

[5] = G protein-coupled receptor (GPCR) small molecule agonists, calcium flux assay: HEK293 wild type cell line counter screen (AID 1920065)
In short: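 Calcium flux counter screen: compound added in agonist mode at 15 concentrations in triplicate to dye-loaded parental HEK293 cells. Fluorescence (480/540) read kinetically for 3 min; ATP served as positive control.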

[6] = p53 small molecule agonists, cell-based qHTS assay with human liver microsomes (AID 1963577);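 also: p53 response element beta-lactamase reporter cells with liver microsomes plus NADPH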
In short: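 With metabolic activation: human liver microsomes (0.5 mg/mL final) plus NADPH (0.5 mg/mL final) added alongside compounds to p53RE-bla cells; 16 h 37 C exposure; beta-lactamase read by LiveBLAzer fluorescence.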

[7] = p53 small molecule agonists, cell-based qHTS assay with rat liver microsomes (AID 1963578)
In short: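 Metabolic activation by rat liver microsomes and NADPH, each 0.5 mg/mL final, added right after compounds to p53RE-bla reporter cells (4,000/well, plated 5 h earlier). 16 h at 37 C, then LiveBLAzer substrate for 2 h at room temperature in the dark; fluorescence read-out.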

[8] = p53 small molecule agonists, cell-based qHTS assay with human liver microsomes: qHTS cell viability counter screen (AID 1963579); also: nearly all actives have a fitted effect of over 45% in size
In short: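 Metabolic activation used human liver microsomes and NADPH, both 0.5 mg/mL final, over 16 hours at 37 C on p53RE-bla cells (4,000/well). Cytotoxicity measured by CellTiter-Glo luminescence, 30 min at room temperature.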

[9] = p53 small molecule agonists, cell-based qHTS assay (AID 1963582; active = well fitted activation curve with a large enough effect in the signal ratio in the repeat runs, not every such curve was filed as active; the % refers to the signal ratio)
In short: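 Read-out is beta-lactamase FRET fluorescence after 2 h at room temperature with LiveBLAzer B/G substrate. p53 response element-bla cells were treated 16 h at 37 C with compounds in DMSO, added 5 h after seeding.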

[10] = target: Beta-2 adrenergic receptor (Homo sapiens) (UniProt P07550); assay: Adrenergic beta2 receptor (ADRB2) small molecule antagonists, cell-based qHTS assay (AID 1963592); also: series mostly up to about 92 µM; nearly all actives have a fitted effect of over 50% in size
In short: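 Assay format: CHO-ADRB2 cells, 18-20hr seeding at 37C/5% CO2, then compound plus 1nM isoproterenol agonist mix for 0.5hr RT. Homogeneous time-resolved fluorescence cAMP detection after 1hr, expressed as 665/615 nm ratio.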

[11] = target: Beta-2 adrenergic receptor (Homo sapiens) (UniProt P07550); assay: Adrenergic beta2 receptor (ADRB2) small molecule agonists, cell-based qHTS assay (AID 1963593);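 also: CHO cells stably overexpressing human ADRB2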
In short: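 CHO cells stably over-expressing ADRB2 were plated overnight at 37C, then dosed with compounds plus a stimulation mix containing 100uM IBMX and 25uM Ro-20-1724 for 0.5hr at room temperature. cAMP was measured by HTRF competition, 1hr.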

[12] = target: D(2) dopamine receptor (Homo sapiens) (UniProt P14416); assay: Dopamine D2 receptor (DRD2) small molecule agonists, cell-based qHTS assay (AID 1963594); also: nearly all actives have a fitted effect of over 35% in size
In short: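 HEK293 cells stably expressing human DRD2, pre-treated with PDE inhibitor Ro20-1724 (0.1 mM final) and compound 10 min at room temperature, then stimulated with NKH477 (200nM […]) for 30 min. cAMP read by HTRF (665/620 nm).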

[13] = target: 5-hydroxytryptamine receptor 2A (Homo sapiens) (UniProt P28223); assay: 5-hydroxytryptamine receptor 2A (HTR2A) small molecule agonists, cell-based qHTS assay (AID 1963587); also: nearly all actives have a fitted effect of over 30% in size
In short: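 CHO cells stably expressing human HTR2A, plated 18 h, loaded with calcium dye 1 h at 37 C. Agonist mode: compounds added and intracellular calcium fluorescence recorded kinetically for 2 min at 1 sec intervals.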

[14] = target: Muscarinic acetylcholine receptor M1 (Homo sapiens) (UniProt P11229); assay: Cholinergic receptor muscarinic 1 (CHRM1) small molecule antagonists, cell-based qHTS assay (AID 1963588); also: nearly all actives have a fitted effect of over 40% in size; also: potency is read from the fitted curve at half-maximal effect
In short: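 Compounds were tested at 15 concentrations in three independent runs. Dye-loaded CHRM1-CHO cells were exposed 5 min at room temperature before stimulation by acetylcholine added at 50nM. Intracellular calcium was read kinetically on FDSS for 3 min.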

[15] = target: Muscarinic acetylcholine receptor M1 (Homo sapiens) (UniProt P11229); assay: Cholinergic receptor muscarinic 1 (CHRM1) small molecule agonists, cell-based qHTS assay (AID 1963589); also: nearly all actives have a fitted effect of over 35% in size
In short: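 Agonist-mode calcium-flux screen: compounds at 15 concentrations, three independent runs, were pin-transferred onto dye-loaded human CHRM1-CHO cells. Fluorescence was then recorded kinetically every second over minutes.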

[16] = cAMP Responsive Elements (CRE) small molecule agonists, cell-based qHTS assay (AID 1963590)
In short: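 Agonist mode: compound added to CRE-bla HEK 293T cells (2,000/well, 18 h after plating) for 3 h at 37 C/5% CO2. Reporter activity detected via FRET beta-lactamase substrate, 2 h room-temperature loading.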

[17] = cAMP Responsive Elements (CRE) small molecule antagonists, cell-based qHTS assay (AID 1963591; active = well fitted inhibition curve with a large enough effect in the signal ratio in the repeat runs, not every such curve was filed as active; the % refers to the signal ratio)
In short: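 Antagonist mode: compounds are added alongside the adenylyl cyclase activator NKH477 (0.25 uM final) to CRE-bla HEK293T cells for 3 h. LiveBLAzer FRET substrate, 2 h at room temperature, reports bla expression.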

[18] = p53 small molecule agonists, cell-based qHTS assay: qHTS cell viability counter screen (AID 1963581); also: nearly all actives have a fitted effect of over 45% in size
In short: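 Counter screen read by CellTiter-Glo luminescence (ATP content, 30 min at room temperature), run in the same wells as the beta-lactamase reporter read. HCT-116 p53RE-bla cells saw compounds for 16 h at 37 C.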

[19] = target: 5-hydroxytryptamine receptor 2A (Homo sapiens) (UniProt P28223); assay: 5-hydroxytryptamine receptor 2A (HTR2A) small molecule antagonists, cell-based qHTS assay (AID 1963586); also: nearly all actives have a fitted effect of over 45% in size
In short: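 CHO cells stably expressing human HTR2A were plated for 18 h at 37 C, then loaded with calcium dye for 1 h. Compounds were preincubated 5 min at room temperature before DOI (4 nM solution) was added. Kinetic fluorescence was read for 3 min.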

[20] = target: D(2) dopamine receptor (Homo sapiens) (UniProt P14416); assay: Dopamine D2 receptor (DRD2) small molecule antagonists, cell-based qHTS assay (AID 1963595; active = well fitted inhibition curve with a large enough effect in the signal ratio in the repeat runs, with a control signal flat; the % refers to the signal ratio)
In short: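 HEK293 cells stably expressing DRD2, preincubated with 0.1 mM Ro20-1724 and compounds 10 min, were stimulated with 200 nM NKH477 plus 12 nM quinpirole for 30 min at room temperature; cAMP measured by HTRF (665/620 nm).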

Sequence of Beta-2 adrenergic receptor (Homo sapiens) (P07550 whole entry, looked up): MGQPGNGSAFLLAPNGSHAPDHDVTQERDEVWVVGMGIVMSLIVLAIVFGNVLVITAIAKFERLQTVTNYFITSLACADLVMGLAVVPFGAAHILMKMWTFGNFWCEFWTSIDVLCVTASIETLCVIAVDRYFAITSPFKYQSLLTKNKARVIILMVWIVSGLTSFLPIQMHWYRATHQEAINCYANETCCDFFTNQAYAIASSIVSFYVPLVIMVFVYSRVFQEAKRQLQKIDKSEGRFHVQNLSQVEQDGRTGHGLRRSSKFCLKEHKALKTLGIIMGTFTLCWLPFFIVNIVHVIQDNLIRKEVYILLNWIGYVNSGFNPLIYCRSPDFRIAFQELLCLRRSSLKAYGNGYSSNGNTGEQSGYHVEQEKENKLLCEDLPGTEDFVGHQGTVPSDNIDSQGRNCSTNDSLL
Sequence of Gonadotropin-releasing hormone receptor (Homo sapiens) (P30968 whole entry, looked up): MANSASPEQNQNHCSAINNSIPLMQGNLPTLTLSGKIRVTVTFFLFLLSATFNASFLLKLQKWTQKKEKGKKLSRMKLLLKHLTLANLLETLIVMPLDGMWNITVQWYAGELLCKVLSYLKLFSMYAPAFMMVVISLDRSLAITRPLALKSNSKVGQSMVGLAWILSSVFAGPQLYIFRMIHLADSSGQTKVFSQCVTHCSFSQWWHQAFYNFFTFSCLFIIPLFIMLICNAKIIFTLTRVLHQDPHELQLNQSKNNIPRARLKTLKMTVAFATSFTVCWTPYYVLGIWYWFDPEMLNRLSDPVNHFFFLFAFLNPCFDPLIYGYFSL
Sequence of Muscarinic acetylcholine receptor M1 (Homo sapiens) (P11229 whole entry, looked up): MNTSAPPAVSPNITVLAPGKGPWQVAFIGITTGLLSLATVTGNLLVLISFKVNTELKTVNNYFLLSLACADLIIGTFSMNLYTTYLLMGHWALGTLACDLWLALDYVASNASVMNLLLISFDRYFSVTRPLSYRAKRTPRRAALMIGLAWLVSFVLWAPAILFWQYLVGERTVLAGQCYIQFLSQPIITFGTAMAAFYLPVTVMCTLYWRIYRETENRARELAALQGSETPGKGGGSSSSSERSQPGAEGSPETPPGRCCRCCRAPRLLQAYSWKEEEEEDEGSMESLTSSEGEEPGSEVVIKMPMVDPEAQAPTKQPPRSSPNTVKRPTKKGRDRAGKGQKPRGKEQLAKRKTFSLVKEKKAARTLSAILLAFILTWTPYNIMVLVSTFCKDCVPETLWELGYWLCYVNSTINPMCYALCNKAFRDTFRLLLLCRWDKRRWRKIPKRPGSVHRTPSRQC
Sequence of D(2) dopamine receptor (Homo sapiens) (P14416 whole entry, looked up): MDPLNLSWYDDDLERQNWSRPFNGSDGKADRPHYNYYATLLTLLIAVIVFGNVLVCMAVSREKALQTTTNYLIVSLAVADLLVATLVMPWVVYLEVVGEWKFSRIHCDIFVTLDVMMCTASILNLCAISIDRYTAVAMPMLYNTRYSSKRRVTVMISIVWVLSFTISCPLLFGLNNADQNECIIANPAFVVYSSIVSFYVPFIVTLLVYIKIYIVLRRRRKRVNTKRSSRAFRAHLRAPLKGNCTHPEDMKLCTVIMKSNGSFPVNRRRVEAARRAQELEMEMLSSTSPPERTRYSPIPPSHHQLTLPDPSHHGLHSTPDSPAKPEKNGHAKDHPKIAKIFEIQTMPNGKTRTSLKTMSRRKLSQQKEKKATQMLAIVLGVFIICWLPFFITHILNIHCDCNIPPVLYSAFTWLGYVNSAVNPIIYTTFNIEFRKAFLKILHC
Sequence of 5-hydroxytryptamine receptor 2A (Homo sapiens) (P28223 whole entry, looked up): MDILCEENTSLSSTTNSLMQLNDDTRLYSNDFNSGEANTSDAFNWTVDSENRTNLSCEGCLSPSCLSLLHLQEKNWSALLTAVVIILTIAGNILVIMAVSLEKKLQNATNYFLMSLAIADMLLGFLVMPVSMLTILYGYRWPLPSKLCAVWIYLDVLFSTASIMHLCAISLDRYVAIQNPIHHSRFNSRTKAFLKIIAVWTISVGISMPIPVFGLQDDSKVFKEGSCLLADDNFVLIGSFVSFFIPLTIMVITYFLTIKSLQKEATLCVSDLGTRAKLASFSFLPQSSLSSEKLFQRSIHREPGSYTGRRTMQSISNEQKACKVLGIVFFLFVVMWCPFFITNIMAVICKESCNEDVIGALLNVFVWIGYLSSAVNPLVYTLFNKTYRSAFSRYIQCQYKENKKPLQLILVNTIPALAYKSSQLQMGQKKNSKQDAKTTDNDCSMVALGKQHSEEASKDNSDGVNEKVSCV
Sequence of KiSS-1 receptor (Homo sapiens) (Q969F8 whole entry, looked up): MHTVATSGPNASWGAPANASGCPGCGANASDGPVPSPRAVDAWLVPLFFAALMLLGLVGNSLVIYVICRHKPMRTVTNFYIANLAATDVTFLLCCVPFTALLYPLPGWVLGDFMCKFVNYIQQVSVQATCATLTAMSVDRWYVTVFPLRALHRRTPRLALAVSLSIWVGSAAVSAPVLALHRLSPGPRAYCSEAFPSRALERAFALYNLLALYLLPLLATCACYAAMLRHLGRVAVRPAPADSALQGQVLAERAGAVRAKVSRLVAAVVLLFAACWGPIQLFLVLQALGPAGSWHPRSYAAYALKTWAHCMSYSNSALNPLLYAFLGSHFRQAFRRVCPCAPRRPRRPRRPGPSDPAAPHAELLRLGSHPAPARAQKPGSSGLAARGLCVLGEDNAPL

CCC(=O)O[C@]1(C(=O)CCl)[C@@H](C)C[C@H]2[C@@H]3CCC4=CC(=O)C=C[C@]4(C)[C@@]3(F)[C@@H](O)C[C@@]21C
Potency [1]: inactive | Potency [2]: inactive | Potency [3]: inactive | outcome [4]: inactive | outcome [5]: inactive | Potency [6]: inactive | Potency [7]: inactive | Potency [8]: inactive | Potency [9]: inactive | Potency [10]: inactive | Potency [11]: inactive | Potency [12]: inactive

CC(CC1c2ccccc2CCc2ccccc21)CN(C)C (centres undefined)
Potency [1]: inactive | Potency [2]: inactive | Potency [3]: inactive | outcome [4]: inactive | outcome [5]: inactive | Potency [6]: inactive | Potency [7]: inactive | Potency [8]: inactive | Potency [13]: inactive | Potency [14]: 0.0365 µM (active) | Potency [15]: inactive | Potency [16]: inactive | Potency [17]: inactive | Potency [10]: inactive | Potency [12]: inactive

O=C(Nc1ccccc1)c1ccccc1O
Potency [1]: inactive | Potency [2]: 61.1 µM (active) | Potency [3]: inactive | outcome [4]: inactive | outcome [5]: inactive | Potency [6]: inactive | Potency [7]: inactive | Potency [18]: inactive | Potency [9]: inactive | Potency [19]: inactive | Potency [13]: inactive | Potency [14]: inactive | Potency [15]: inactive | Potency [16]: inactive | Potency [17]: inactive | Potency [10]: inactive | Potency [12]: inactive | Potency [20]: inactive

CC(C)OC(=O)C(C)N(C(=O)c1ccccc1)c1ccc(F)c(Cl)c1 (centres undefined)
Potency [1]: inactive | Potency [2]: inactive | Potency [3]: inactive | outcome [4]: inactive | outcome [5]: inactive | Potency [6]: inactive | Potency [7]: inactive | Potency [18]: inactive | Potency [9]: inactive | Potency [19]: inactive | Potency [13]: inactive | Potency [14]: inactive | Potency [15]: inactive | Potency [10]: inactive | Potency [12]: inactive

Cc1ccnc2ccccc12
Potency [1]: inactive | Potency [2]: 68.4 µM (active) | Potency [3]: inactive | outcome [4]: inactive | outcome [5]: inactive | Potency [6]: inactive | Potency [7]: inactive | Potency [18]: inactive | Potency [9]: inactive | Potency [19]: inactive | Potency [13]: inactive | Potency [14]: inactive | Potency [15]: inactive | Potency [16]: inactive | Potency [17]: inactive | Potency [10]: inactive | Potency [12]: inactive | Potency [20]: inactive

CC(C)=CCC[C@H](C)CCO
Potency [1]: inactive | Potency [2]: inactive | Potency [3]: inactive | outcome [4]: inactive | outcome [5]: inactive | Potency [6]: inactive | Potency [7]: inactive | Potency [18]: inactive | Potency [9]: inactive | Potency [19]: inactive | Potency [13]: inactive | Potency [14]: inactive | Potency [15]: inactive | Potency [16]: inactive | Potency [17]: inactive | Potency [10]: inactive | Potency [12]: inactive | Potency [20]: inactive

CCOCCOCCOC(C)=O
Potency [1]: inactive | Potency [2]: inactive | Potency [3]: inactive | outcome [4]: inactive | outcome [5]: inactive | Potency [6]: inactive | Potency [7]: inactive | Potency [18]: inactive | Potency [9]: inactive | Potency [19]: inactive | Potency [13]: inactive | Potency [14]: inactive | Potency [15]: inactive | Potency [16]: inactive | Potency [17]: inactive | Potency [10]: inactive | Potency [12]: inactive | Potency [20]: inactive

CCn1cc(C(=O)O)c(=O)c2cc(F)c(N3CCN(C)CC3)cc21
activity change, negative = cytotoxicity [1]: 14.8% [at 19 µM] | activity, positive = activation [2]: -5.55% [at 19 µM] | activity change [3]: -1.03% [at 11.8 µM, active compounds read high] | activation [4]: -0.924% [at 15.8 µM] | activation [5]: -0.469% [at 11.8 µM] | activation [6]: 0.192% [at 13.5 µM] | activation [7]: -1.11% [at 13.6 µM] | activity change, negative = cytotoxicity [18]: -4.59% [at 13.5 µM] | activation [9]: -0.0544% [at 13.5 µM] | activation [16]: -2.07% [at 19 µM] | activity change, negative = inhibition [17]: -14.3% [at 18.9 µM] | activity change, negative = inhibition [10]: 0.624% [at 19 µM] | Potency [11]: inactive | activation [12]: 19.5% [at 19 µM] | activity change, negative = inhibition [20]: 4.28% [at 18.9 µM]
